Each structure is given as a SMILES string. Values without a mark were called inactive. The rule behind the calls is not given here.

This test is described as follows: P. aeruginosa biofilm formation inhibitors, primary screen, strain PAO1, LB-PBS medium, absorbance 600 nm (AID 1176). Note: test concentration not given here. Particulars: P. aeruginosa PAO1 growth/biofilm, A600, 12 h; higher = more signal.
With `C=CCN1C(=O)[C@@]2(O[C@@H](CCO)[C@H]([Si](C)(C)c3ccc(OC)cc3)[C@H]2C)c2cc(NC(=O)[C@H](C)O)ccc21`, the z-score was 1.73.
Then `COC(=O)[C@@]1(Cc2ccc(OC)cc2)[C@H]2c3cc(C(=O)N4CCCC4)n(CCF)c3C[C@H]2CN1C(=O)c1ccccc1`, with 1.06.
The same measure for `O=C1N(Cc2ccccc2)c2ccccc2[C@H]2OC(c3ccc(OCCCO)cc3)=N[C@@]12CCS(=O)(=O)c1ccccc1`: 1.47; for `CC(=O)NCCCC[C@@H]1NC(=O)[C@@H]2C[C@H](C(=O)NCCCC[N+](C)(C)C)[C@H](c3cccc(OCCO)c3)N2C1=O`: 0.876; for `COCCCNC(=O)[C@@]1(Cc2ccccc2I)c2ccccc2C(=O)N(Cc2ccccc2Cl)[C@H]1c1ccc(CO)cc1`: 0.112.
The same measure for `COCCCNC(=O)[C@@]1(Cc2ccccc2CN=[N+]=[N-])N=C(c2ccc(OCCCO)cc2)O[C@H]1c1ccccc1N=[N+]=[N-]`: 0.413; for `NCCCCCCNC(=O)[C@H]1C[C@H]2C(=O)N3CCC[C@H]3C(=O)N2[C@H]1c1ccc(O)cc1`: -0.0059.
As for `C=C(/C(=C/C[C@@H](OC(=O)c1ccncc1)c1cccc(OCCO)c1)c1cc(C(=O)OC)ccc1OC)C(C)C`, the z-score was 1.16.
The same measure for `CN1C(=O)C2C=CC(C(O)COCc3ccccc3)N(Nc3ccccc3)C2C1=O` (stereo not given): -0.0346; for `C=C[C@@H](O)[C@H]1CC(c2ccccc2)=NO1`: -0.496; for `COC(=O)[C@@]1(Cc2ccc(OC)cc2)[C@H]2c3cc(C(=O)N(C)C)n(CCF)c3C[C@H]2CN1C(=O)c1ccccc1`: -0.278.
The same measure for `C=CCC(OC(C)=O)[C@@H]1[C@@H](N(Cc2ccc(-c3cccc(C(F)(F)F)c3)o2)C(=O)c2cccc3ccccc23)c2cc(OCCCO)ccc2N1C(=O)c1ccc(-c2ccccc2)cc1` (stereo not given in full): -0.416; for `COc1cc(NN2C(C(O)c3ccc(I)cc3)C=CC3C(=O)N(C)C(=O)C32)cc(OC)c1OC` (stereo not given): 1.08.
`C=CCC(OC(C)=O)[C@@H]1[C@@H](N(Cc2cccc3ccccc23)C(=O)Cc2ccc(F)cc2)c2cc(OCCCO)ccc2N1C(=O)Cc1ccc(OC)cc1` (stereo not given in full): the z-score was -0.206.
On to `C=CCOC(=O)[C@@H]1[C@H]2C(=O)O[C@H](c3ccccc3)[C@H](c3ccccc3)N2[C@H](c2ccc(OCCOC(=O)[C@H]3C[C@H]4C(=O)N[C@@H](Cc5ccccc5)C(=O)N4[C@H]3c3cccc(OCCO)c3)cc2)[C@@]12C(=O)Nc1ccc(I)cc12`, for which the z-score is 0.199.
Then `CC(C)c1ccc(NN2C(C(O)c3cccs3)C=CC3C(=O)N(c4ccccc4)C(=O)C32)cc1` (stereo not given), with 0.835; and `CC1CC/C=C\[C@H]2OC34C=CCN(Cc5ccccc5)C(=O)[C@H]3N(CCO)C(=O)[C@@H]4C2C(=O)O1` (stereo not given in full), with -0.758.
Then `COCCOC(=O)N1C(=O)[C@@]2(c3cc(C#CC4(O)CCCCCC4)ccc31)[C@H](C(=O)N1CCc3cc(OC)c(OC)cc3C1)[C@H]1C(=O)O[C@H](c3ccccc3)[C@H](c3ccccc3)N1[C@@H]2c1ccccc1OCCO`, with 1.01; and `COc1ccc([Si](C)(C)[C@H]2[C@H](CC(=O)N3CCC[C@H]3CO)O[C@@]3(C(=O)N(Cc4ccc(N5C(=O)c6cccc7cccc5c67)cc4)c4ccccc43)[C@@H]2C)cc1`, with 0.189.
For the molecule `C=C(C(=O)CC[C@H](OC(=O)c1cccnc1)c1ccc(OCCO)cc1)C(C)C`, the z-score was 0.273.
Then `COC(=O)[C@@]1(Cc2ccccc2)[C@H]2c3cc(C(=O)N4CCCC4)n(CCO)c3C[C@H]2CN1C(=O)c1ccccc1`, with 0.259; and `C=CCNC(=O)[C@H]1[C@@H]2C(=O)O[C@@H](c3ccccc3)[C@@H](c3ccccc3)N2[C@@H](c2ccc(OCCO)cc2)[C@]12C(=O)N(C(=O)OCCOC)c1ccc(C#CC3=CCCCC3)cc12`, with 2.06.
`O=C1C2C=CC(C(O)c3cccc4ccccc34)N(Nc3ccccc3)C2C(=O)N1c1ccccc1` (stereo not given): the z-score is 1.6.
Then `Cc1ccc(S[C@]2(C(=O)O)CC(=O)N(C3CCCCC3)[C@@H]2c2ccc(CO)cc2)cc1`, with 0.512; and `CC(=O)NCCCC[C@@H]1NC(=O)[C@H]2C[C@@H](C(=O)NCCCCCN)[C@@H](c3cccc(OCCO)c3)N2C1=O`, with 0.0904.
